The source of these data is PubChem BioAssay (NCATS).

Experiment [1] is described as follows: Drug repurposing screens with cells derived from glioblastoma tumor samples (AID 1345199). Further: nearly all actives have a fitted effect of over 40% in size. As to conditions: GBM patient neurospheres viability, ATP luminescence, 48 h. The method, boiled down: (§1)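 Primary testing used CD133+ neurospheres from four GBM patients, seven concentrations, 48 h exposure and ATP-based viability; confirmation added three slower-growing patient lines.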

The subject of the next experiment is astro (control astrocytes). The description is as above. Particulars: viability, ATP luminescence, 48 h; series mostly up to 45.9 µM. The method, boiled down: as §1
[2] abbreviates: at 20 µM (top of the series), tumour line C.
[3] abbreviates: at 21.2 µM (top of the series), tumour line B.
Where [4] appears, read: at 21.2 µM (top of the series), tumour line D.
The mark [5] stands for this setting: at 21.3 µM (top of the series), tumour line A.
Where [6] appears, read: at 45.9 µM (top of the series), tumour line B.
The mark [7] stands for this setting: at 45.9 µM (top of the series), tumour line D.
The mark [8] stands for this setting: at 46 µM (top of the series), tumour line A.
Setting [9] is: at 46.1 µM (top of the series), tumour line C.

Several values for one entry are separate records, joined by “and”; a condition that tells them apart may be missing. Equal entries are not always repeated. Results filed as inconclusive are left out. Some structures have more than one record in an assay (separate samples or runs), and their calls can disagree. Values without a mark were called inactive. Activity calls are given as the source filed them. The call rests on the fitted dose curve; in most records, active means well fitted inhibition curve with a large enough effect; inconclusive means small, poorly fitted or top-dose-only effect; inactive means flat fitted curve, though single readings scatter. *1 amine or outer side, *2 acyl side, *3 side chain or, on linkers, in order; H or OH if unused. Where a SMILES comes first, the peptide text is derived from it. Bridges are numbered along the chain shown (N, C = ends). [ ]: non-standard residue; d: D form. The star is where a group is joined. X5 = NC1=N[C@@H]([C@H](N[*:1])C(=O)[*:2])C[C@H](O)N1; ΔAla(Z-3-ureido) = NC(=O)N/C=C(\N)C(=O)O; β3hOrn = NCCC[C@H](N)CC(=O)*; Dap = NC[C@H](N)C(=O)O
On the % scale 0 is the no-effect control and ±100 the full control effect; potency means the concentration at half of the fitted maximal effect.

On to `COc1ccc([C@@H]2CC(=O)c3c(O)cc(O[C@@H]4O[C@H](CO[C@@H]5O[C@@H](C)[C@H](O)[C@@H](O)[C@H]5O)[C@@H](O)[C@H](O)[C@H]4O)cc3O2)cc1O`, for which the activity, negative = cell killing in experiment [1] (setting [2]) is -7.12%; in experiment [1] (setting [3]), -4.88%; in experiment [1] (setting [4]), -12.7%; in experiment [1] (setting [5]) it was -11.4%. For the same compound, in the experiment on astro, the Potency entry was “inactive”.

As for `CC(=O)Nc1ccc(OC(=O)c2ccccc2O)cc1`, the activity, negative = cell killing in experiment [1] (setting [6]) was -6.12%; in experiment [1] (setting [7]), -8.68%; in experiment [1] (setting [8]) it was -14.5%; in experiment [1] (setting [9]) it was -22.3%. Further, the Potency entry with astro was “inactive”.

On to `CCCc1nc(C(C)(C)O)c(C(=O)OCc2oc(=O)oc2C)n1Cc1ccc(-c2ccccc2-c2nn[nH]n2)cc1`, for which the activity, negative = cell killing is -17.3% in experiment [1] (setting [6]), -13.8% in experiment [1] (setting [7]), -13% in experiment [1] (setting [8]) and -13.1% in experiment [1] (setting [9]). For the same compound, the Potency result in the experiment with astro is “inactive”.

Regarding `CC1(C)[C@@H]2CC[C@@]1(C)[C@H](OC(=O)CSC#N)C2`, the activity, negative = cell killing in experiment [1] (setting [6]) was -7.75%; in experiment [1] (setting [7]) it was -12%; in experiment [1] (setting [9]) it was 23.1%. The Potency in experiment [1] (tumour line A) was 35.5 µM (active). For the same compound, the Potency result in the experiment with astro was “inactive”.

For `NC[C@H]1O[C@H](O[C@H]2[C@H](O)[C@@H](O[C@H]3O[C@H](CO)[C@@H](O)[C@H](N)[C@H]3O)[C@H](N)C[C@@H]2N)[C@H](O)[C@@H](O)[C@@H]1O`, the activity, negative = cell killing was 3.71% in experiment [1] (setting [2]), -14.2% in experiment [1] (setting [3]), 0.603% in experiment [1] (setting [4]) and -23.6% in experiment [1] (setting [5]). Further, the Potency entry in the experiment with astro was “inactive”.

On to `CCCC(CCC)C(=O)OC1C[C@H]2CC[C@@H](C1)[N+]2(C)C` (stereo not given in full), for which the activity, negative = cell killing was -8.76% and -2.82% in experiment [1] (setting [6]); -23.5% and -24.1% in experiment [1] (setting [7]); -20.2% in experiment [1] (setting [9]). Also, the Potency in experiment [1] (tumour line A) was 17.8 µM (active). Further, the Potency entry in the experiment with astro was “inactive”.

Regarding `NCCC[C@H](N)CC(=O)N[C@H]1CNC(=O)[C@H]([C@H]2C[C@H](O)NC(N)=N2)NC(=O)/C(=C/NC(N)=O)NC(=O)[C@H](CO)NC(=O)[C@H](CO)NC1=O` (β3hOrn-[Dap]SS[ΔAla(Z-3-ureido)][X5]; lactam 1-C), the activity, negative = cell killing was -0.927% in experiment [1] (setting [6]), -12.2% in experiment [1] (setting [7]), -14.8% in experiment [1] (setting [8]) and -14% in experiment [1] (setting [9]). Also, the Potency result with astro was “inactive”.

Regarding `[O]=[Bi][O][Bi]=[O]`, the activity, negative = cell killing in experiment [1] (setting [6]) is -6.82%; in experiment [1] (setting [7]) it was -2.13%; in experiment [1] (setting [8]), 1.51%; in experiment [1] (setting [9]) it was 0.751%. The Potency result in the experiment on astro is “inactive”.

For `Cc1ncc(C[n+]2csc(CCO)c2C)c(N)n1`, the activity, negative = cell killing is -11.7% in experiment [1] (setting [2]), -7.55% in experiment [1] (setting [3]), 3.61% in experiment [1] (setting [4]) and -16.2% in experiment [1] (setting [5]). The Potency result in the experiment with astro was “inactive”.

Regarding `CCCCC[C@H](O)/C=C/[C@@H]1[C@H]2C/C(=C/CCCC(=O)O)O[C@H]2C[C@H]1O`, the activity, negative = cell killing in experiment [1] (setting [6]) is -2.96%; in experiment [1] (setting [7]), 0.816%; in experiment [1] (setting [8]), -14.4%; in experiment [1] (setting [9]), -18.7%. For the same compound, the Potency entry in the experiment with astro was “inactive”.

Take `CCCC(=O)Nc1c(I)cc(I)c(CC(CC)C(=O)O)c1I` (stereo not given): the activity, negative = cell killing in experiment [1] (setting [6]) was -12.8%; in experiment [1] (setting [7]) it was 14.7%; in experiment [1] (setting [8]), -17.5%; in experiment [1] (setting [9]), -13.2%. In addition, the Potency result in the experiment on astro was “inactive”.

Take `CO[C@H]1C=CO[C@@]2(C)Oc3c(C)c(O)c4c(O)c(cc(O)c4c3C2=O)NC(=O)/C(C)=C\C=C/[C@H](C)[C@H](O)[C@@H](C)[C@@H](O)[C@@H](C)[C@H](OC(C)=O)[C@@H]1C`: the activity, negative = cell killing in experiment [1] (setting [6]) was -13.5%; in experiment [1] (setting [7]), -5.36%; in experiment [1] (setting [8]) it was -17.1%; in experiment [1] (setting [9]), -2.25%. Besides, the Potency result in the experiment with astro was “inactive”.

Regarding `CC1(O)CCC(C(C)(C)O)CC1` (stereo not given), the activity, negative = cell killing was -1.19% in experiment [1] (setting [6]), -26.4% in experiment [1] (setting [7]), -16.9% in experiment [1] (setting [8]) and 9.01% in experiment [1] (setting [9]). Further, the Potency entry in the experiment on astro is “inactive”.

`NC(=S)NS(=O)(=O)c1ccc(N)cc1`: the activity, negative = cell killing is -6.04% in experiment [1] (setting [6]), 0.448% in experiment [1] (setting [7]), -23.8% in experiment [1] (setting [8]) and -8.76% in experiment [1] (setting [9]). In addition, the Potency entry in the experiment on astro was “inactive”.

As to `COC(=O)CCC[N+](C)(C)C`, the activity, negative = cell killing in experiment [1] (setting [6]) was 2.12%; in experiment [1] (setting [7]), -8.53%; in experiment [1] (setting [8]), -30.6%; in experiment [1] (setting [9]), -18.9%. Besides, the Potency result with astro was “inactive”.

As for `C[S+](C)CCC(N)C(=O)O` (stereo not given), the activity, negative = cell killing is -1.5% in experiment [1] (setting [6]), -4.21% in experiment [1] (setting [7]), -14.6% in experiment [1] (setting [8]) and -27.3% in experiment [1] (setting [9]). Besides, the Potency result with astro is “inactive”.

On to `CN(C)C=Nc1c(I)cc(I)c(CCC(=O)O)c1I`, for which the activity, negative = cell killing is -15.9% in experiment [1] (setting [6]), 6.53% in experiment [1] (setting [7]), -8.71% in experiment [1] (setting [8]) and -9.66% in experiment [1] (setting [9]). In addition, the Potency entry in the experiment on astro is “inactive”.

With H-RKDVY-OH, the activity, negative = cell killing in experiment [1] (setting [6]) is -2.29%; in experiment [1] (setting [7]), 4.86%; in experiment [1] (setting [8]), -6.05%; in experiment [1] (setting [9]), -18.9%. Also, the Potency entry in the experiment on astro is “inactive”.

Turning to `CCCCCCCCCCCCCC(=O)OCC(COP(=O)([O-])OCC[N+](C)(C)C)OC(=O)CCCCCCCCCCCCC` (stereo not given), the activity, negative = cell killing was -7.07% in experiment [1] (setting [6]), 3.06% in experiment [1] (setting [7]), -21.5% in experiment [1] (setting [8]) and -13.4% in experiment [1] (setting [9]). In addition, in the experiment with astro, the Potency entry is “inactive”.
